As a reminder, the AC50 is the concentration at which the activity in the assay is half-maximal.

The structures appear in SMILES notation. Several values for one entry are separate records, joined by “and”; a condition that tells them apart may be missing. Identical values can stand only once. Records with an inconclusive call do not appear. A structure can be active in one record and inactive in another. Activity calls are given as the source filed them. The calls were made as follows: active = hit-call score of the fitted dose curve at least 0.9, where 1 is the maximum; inconclusive = response in the unintended direction; inactive = score below 0.9.

The first assay in a line: Tanguay_ZF_120hpf_SOMI_legacy: (Legacy) Oregon State University Tanguay Lab 120 Hour Post-fertilization zebrafish Assay for Somite Malformation (AID 2283647). The essentials:
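Tropical 5D wild-type zebrafish embryos, dechorionated with pronase at 4 hpf, were placed singly at 6 hpf and statically exposed until 120 hpf at 28C in 0.64% DMSO. Somite malformation was scored present/absent by brightfield microscopy versus DMSO.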
Take `CCCCC(CC)CN1C(=O)C2C3C=CC(C3)C2C1=O` (stereo not drawn): the compound was called inactive.

On to `CCCCOCCOCCOCc1cc2c(cc1CCC)OCO2`, for which the compound was classed as inactive.

As for `CCOC(=O)C(C)Oc1ccc(Oc2nc3ccc(Cl)cc3o2)cc1` (stereo not drawn), the compound was called inactive.

In the case of `CC(=O)[C@H]1CC[C@H]2[C@@H]3CCC4=CC(=O)CC[C@]4(C)[C@H]3CC[C@]12C`, the compound was classed as inactive.

For the compound `CCSC(=O)N(CC(C)C)CC(C)C`, the compound was classed as inactive.

As for `CCN(Cc1c(F)cccc1Cl)c1c([N+](=O)[O-])cc(C(F)(F)F)cc1[N+](=O)[O-]`, the call was inactive.

For the compound `CCOC(=O)C(C)Oc1ccc(Oc2cnc3cc(Cl)ccc3n2)cc1` (stereo not drawn), the outcome was inactive.

A further assay is described as follows: Tanguay_ZF_120hpf_PFIN_legacy: (Legacy) Oregon State University Tanguay Lab 120 Hour Post-fertilization zebrafish Assay for Pectoral Fin Malformation (AID 2283648).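 Also: each larva judged yes or no for fin defect by brightfield with dead larvae skipped.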 The essentials:
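5D WT zebrafish; pronase dechorionation 4 hpf; 1 embryo/well at 6 hpf; static exposure to 120 hpf, 28C, sealed, foil-covered; final DMSO 0.64% v/v; 5 uM trimethyltin chloride positive control; fin defect scored yes/no.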
For the compound `CCN(CC)C(=O)c1cccc(C)c1`, the compound was classed as inactive.

As to `N#CSCSc1nc2ccccc2s1`, the compound was called inactive.

In the case of `COc1c(Cl)ccc(Cl)c1C(=O)O`, the result was inactive.

Regarding `O=C(c1ccccc1)C1CCCCC1`, the outcome was inactive.

Consider `CCNc1nc(N)nc(Cl)n1`, for which the outcome was inactive.

On to `CC(C)(c1ccc(O)cc1)c1ccc(O)cc1`, for which the AC50 was 29.8 µM (active) and 37.2 µM (active); the call was inactive.

For the compound `CCCN(CCC)c1c([N+](=O)[O-])cc(C(F)(F)F)c(N)c1[N+](=O)[O-]`, the call was inactive.

Consider `CCOC(=O)NCCOc1ccc(Oc2ccccc2)cc1`, for which the compound was called inactive.

In the case of `CCCCOC(=O)C(C)Oc1ccc(Oc2ccc(C(F)(F)F)cn2)cc1` (stereo not drawn), the outcome was inactive.

As for `Cc1nn(C)c(Oc2ccccc2)c1C=NOCc1ccc(C(=O)OC(C)(C)C)cc1`, the call was inactive.

On to `CC1(C)C(C=C(Cl)Cl)C1C(=O)OCc1cccc(Oc2ccccc2)c1` (stereo not drawn), for which the outcome was inactive.

On to `CCCCCOC(=O)COc1cc(N2C(=O)C3=C(CCCC3)C2=O)c(F)cc1Cl`, for which the result was inactive.

As to `CCC(C)OC(=O)N1CCCCC1CCO` (stereo not drawn), the result was inactive.

`O=C(O)c1ccccc1`: the compound was classed as inactive.

With `O=C(c1ccc(O)cc1O)c1ccc(O)cc1O`, the call was inactive.

For the compound `CC(C)CCCCCCc1ccc(O)cc1`, the outcome was inactive.

With `S=C([S-])NCCNC(=S)[S-].[Mn+2]`, the outcome was inactive.

`S=C(S)NCCNC(=S)S.[Mn+2].[S-]C([S-])=NCCN=C([S-])[S-].[Zn+2]`: the outcome was inactive.

Take `COCCO`: the compound was called inactive.

As for `O=C(O)C1(C(=O)Nc2ccc(Cl)cc2Cl)CC1`, the outcome was inactive.

`CCCCC(CC)CN1C(=O)C2C3C=CC(C3)C2C1=O` (stereo not drawn): the compound was classed as inactive.

With `CCCCOCCOCCOCc1cc2c(cc1CCC)OCO2`, the outcome was inactive.

Take `CCOC(=O)C(C)Oc1ccc(Oc2nc3ccc(Cl)cc3o2)cc1` (stereo not drawn): the compound was called inactive.

Turning to `CC(=O)[C@H]1CC[C@H]2[C@@H]3CCC4=CC(=O)CC[C@]4(C)[C@H]3CC[C@]12C`, the compound was called inactive.

Consider `CCSC(=O)N(CC(C)C)CC(C)C`, for which the compound was classed as inactive.

`CCN(Cc1c(F)cccc1Cl)c1c([N+](=O)[O-])cc(C(F)(F)F)cc1[N+](=O)[O-]`: the compound was classed as inactive.

Take `CCOC(=O)C(C)Oc1ccc(Oc2cnc3cc(Cl)ccc3n2)cc1` (stereo not drawn): the result was inactive.

Another assay is described as follows: Tanguay_ZF_120hpf_CFIN_legacy: (Legacy) Oregon State University Tanguay Lab 120 Hour Post-fertilization zebrafish Assay for Caudal Fin Malformation (AID 2283649). The essentials:
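Tropical 5D wild-type embryos, dechorionated with pronase at 4 hpf, were placed singly in wells at 6 hpf and statically exposed to compound at 28C until 120 hpf (0.64% DMSO). Caudal fin malformation was scored present/absent by brightfield microscopy.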
`CCN(CC)C(=O)c1cccc(C)c1`: the outcome was inactive.

Turning to `N#CSCSc1nc2ccccc2s1`, the call was inactive.

In the case of `COc1c(Cl)ccc(Cl)c1C(=O)O`, the outcome was inactive.

As to `O=C(c1ccccc1)C1CCCCC1`, the call was inactive.

On to `CCNc1nc(N)nc(Cl)n1`, for which the outcome was inactive.

For the compound `CC(C)(c1ccc(O)cc1)c1ccc(O)cc1`, the AC50 was 35.2 µM (active) and the result was inactive.

For the compound `CCCN(CCC)c1c([N+](=O)[O-])cc(C(F)(F)F)c(N)c1[N+](=O)[O-]`, the outcome was inactive.

Take `CCOC(=O)NCCOc1ccc(Oc2ccccc2)cc1`: the result was inactive.

As to `Cc1nn(C)c(Oc2ccccc2)c1C=NOCc1ccc(C(=O)OC(C)(C)C)cc1`, the compound was classed as inactive.

Take `CC1(C)C(C=C(Cl)Cl)C1C(=O)OCc1cccc(Oc2ccccc2)c1` (stereo not drawn): the result was inactive.

`CCCCCOC(=O)COc1cc(N2C(=O)C3=C(CCCC3)C2=O)c(F)cc1Cl`: the outcome was inactive.

For the compound `O=C(O)c1ccccc1`, the call was inactive.

Regarding `O=C(c1ccc(O)cc1O)c1ccc(O)cc1O`, the outcome was inactive.

For the compound `CC(C)CCCCCCc1ccc(O)cc1`, the call was inactive.

On to `C[C@]12C[C@H](O)[C@H]3[C@@H](CCC4=CC(=O)CC[C@@]43C)[C@@H]1CC[C@@H]2C(=O)CO`, for which the compound was called inactive.

For the compound `S=C([S-])NCCNC(=S)[S-].[Mn+2]`, the result was inactive.

Take `S=C(S)NCCNC(=S)S.[Mn+2].[S-]C([S-])=NCCN=C([S-])[S-].[Zn+2]`: the compound was called inactive.

Regarding `COCCO`, the compound was called inactive.

As for `O=C(O)C1(C(=O)Nc2ccc(Cl)cc2Cl)CC1`, the compound was called inactive.

Regarding `CCCCC(CC)CN1C(=O)C2C3C=CC(C3)C2C1=O` (stereo not drawn), the outcome was inactive.

In the case of `CCCCOCCOCCOCc1cc2c(cc1CCC)OCO2`, the AC50 was 10.7 µM (active).

As for `CC(=O)[C@H]1CC[C@H]2[C@@H]3CCC4=CC(=O)CC[C@]4(C)[C@H]3CC[C@]12C`, the compound was called inactive.

On to `CCSC(=O)N(CC(C)C)CC(C)C`, for which the call was inactive.

Consider `CCN(Cc1c(F)cccc1Cl)c1c([N+](=O)[O-])cc(C(F)(F)F)cc1[N+](=O)[O-]`, for which the compound was called inactive.

For `CCOC(=O)C(C)Oc1ccc(Oc2cnc3cc(Cl)ccc3n2)cc1` (stereo not drawn), the compound was called inactive.

Another assay is described as follows: Tanguay_ZF_120hpf_PIG_legacy: (Legacy) Oregon State University Tanguay Lab 120 Hour Post-fertilization zebrafish Assay for Pigmentation Malformation (AID 2283650). The method in brief:
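Pronase dechorionation at 4 hpf; embryos plated at 6 hpf, one per well; static exposure, sealed and foil-covered, 28C, to 120 hpf; pigmentation read by brightfield, binary; DMSO 0.64% baseline, 5uM trimethyltin chloride positive control.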
Turning to `CCN(CC)C(=O)c1cccc(C)c1`, the call was inactive.

For `N#CSCSc1nc2ccccc2s1`, the compound was classed as inactive.

Take `COc1c(Cl)ccc(Cl)c1C(=O)O`: the result was inactive.

Regarding `O=C(c1ccccc1)C1CCCCC1`, the outcome was inactive.

In the case of `CCNc1nc(N)nc(Cl)n1`, the compound was called inactive.

As for `CC(C)(c1ccc(O)cc1)c1ccc(O)cc1`, the AC50 was 42 µM (active) and 36.8 µM (active).

`CCCN(CCC)c1c([N+](=O)[O-])cc(C(F)(F)F)c(N)c1[N+](=O)[O-]`: the compound was classed as inactive.

As to `CCOC(=O)NCCOc1ccc(Oc2ccccc2)cc1`, the compound was called inactive.

As to `CCCCOC(=O)C(C)Oc1ccc(Oc2ccc(C(F)(F)F)cn2)cc1` (stereo not drawn), the call was inactive.

In the case of `Cc1nn(C)c(Oc2ccccc2)c1C=NOCc1ccc(C(=O)OC(C)(C)C)cc1`, the call was inactive.

Regarding `C#CCOC(=O)[C@@H](C)Oc1ccc(Oc2ncc(Cl)cc2F)cc1`, the compound was classed as inactive.

Turning to `CCCCCOC(=O)COc1cc(N2C(=O)C3=C(CCCC3)C2=O)c(F)cc1Cl`, the compound was called inactive.

As to `CCC(C)OC(=O)N1CCCCC1CCO` (stereo not drawn), the compound was classed as inactive.

As to `O=C(O)c1ccccc1`, the result was inactive.

In the case of `CC(C)CCCCCCc1ccc(O)cc1`, the call was inactive.

On to `C[C@]12C[C@H](O)[C@H]3[C@@H](CCC4=CC(=O)CC[C@@]43C)[C@@H]1CC[C@@H]2C(=O)CO`, for which the compound was classed as inactive.

As to `S=C([S-])NCCNC(=S)[S-].[Mn+2]`, the compound was called inactive.

Regarding `S=C(S)NCCNC(=S)S.[Mn+2].[S-]C([S-])=NCCN=C([S-])[S-].[Zn+2]`, the call was inactive.

In the case of `COCCO`, the outcome was inactive.

For `O=C(O)C1(C(=O)Nc2ccc(Cl)cc2Cl)CC1`, the compound was called inactive.

With `CCCCC(CC)CN1C(=O)C2C3C=CC(C3)C2C1=O` (stereo not drawn), the result was inactive.

For `CCCCOCCOCCOCc1cc2c(cc1CCC)OCO2`, the compound was classed as inactive.

Take `CCOC(=O)C(C)Oc1ccc(Oc2nc3ccc(Cl)cc3o2)cc1` (stereo not drawn): the compound was classed as inactive.

`CC(=O)[C@H]1CC[C@H]2[C@@H]3CCC4=CC(=O)CC[C@]4(C)[C@H]3CC[C@]12C`: the result was inactive.

In the case of `CCSC(=O)N(CC(C)C)CC(C)C`, the compound was called inactive.

With `CCN(Cc1c(F)cccc1Cl)c1c([N+](=O)[O-])cc(C(F)(F)F)cc1[N+](=O)[O-]`, the result was inactive.

In the case of `CCOC(=O)C(C)Oc1ccc(Oc2cnc3cc(Cl)ccc3n2)cc1` (stereo not drawn), the compound was called inactive.
